The target of assay [1] is Glutathione peroxidase 1 (Homo sapiens) (UniProt P07203). The assay is described as follows: Primary qHTS Assay for Inhibitors of Recombinant Selenoprotein Glutathione Peroxidase 1 (GPX1) (AID 1845191). Note: nearly all actives have a fitted effect of over 65% in size. The method in brief: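 10 nM GPX1 + cpd, 30 min RT; start w/ 1 mM GSH, 0.5 mM cumene hydroperoxide, 0.5 mM NADPH, 100 nM GR, 0.01% BSA; buffer 50 mM Tris-HCl pH 7.5, 2 mM EDTA, 150 mM NaCl; Fl 340/450, 0 & 15 min.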
Sequence of Glutathione peroxidase 1 (Homo sapiens) (P07203 whole entry, looked up): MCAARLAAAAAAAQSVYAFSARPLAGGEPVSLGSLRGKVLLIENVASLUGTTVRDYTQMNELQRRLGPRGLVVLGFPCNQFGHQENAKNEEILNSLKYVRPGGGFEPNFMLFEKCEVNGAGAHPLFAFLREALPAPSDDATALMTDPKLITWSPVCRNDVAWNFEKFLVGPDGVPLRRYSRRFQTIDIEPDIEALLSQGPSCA
(In general: Quantitative high-throughput screening tests each substance at several concentrations.)

Assay [2] deals with Phospholipid hydroperoxide glutathione peroxidase GPX4 (Homo sapiens) (UniProt P36969). The assay is described as follows: Primary qHTS Assay for Inhibitors of Recombinant Selenoprotein Glutathione Peroxidase 4 (GPX4) (AID 1845192). Note: nearly all actives have a fitted effect of over 65% in size. Note: potency is the fitted concentration of half-maximal effect. The method, boiled down: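 NADPH consumption, followed by fluorescence at 340/450 nm between 0 and 15 min, reports GPX4 activity via coupled glutathione reductase (100 nM). Enzyme 200 nM was pre-exposed to compound 30 min; 0.5 mM cumene hydroperoxide and 1 mM GSH served as substrates.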
Sequence of Phospholipid hydroperoxide glutathione peroxidase GPX4 (Homo sapiens) (P36969 whole entry, looked up): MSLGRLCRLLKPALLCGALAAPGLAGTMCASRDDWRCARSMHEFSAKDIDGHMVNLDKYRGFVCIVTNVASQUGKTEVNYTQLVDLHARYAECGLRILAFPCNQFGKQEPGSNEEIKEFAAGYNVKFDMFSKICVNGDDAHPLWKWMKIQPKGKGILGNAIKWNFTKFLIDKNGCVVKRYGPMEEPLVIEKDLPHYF

Assay [3] addresses Luciferin 4-monooxygenase (Photinus pyralis) (UniProt P08659). The assay is described as follows: Primary firefly luciferase (FLuc) qHTS assay for identification of artifact compounds. (AID 1845220). Note: nearly all actives have a fitted effect of over 60% in size. The method in brief: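 Cell-free, 1536-well qHTS. Buffer pH 7.6 with 0.01% Tween-20 and 0.05% BSA; 10 uM D-luciferin, 10 uM ATP; 10 nM P. pyralis luciferase; luminescence after 5 min.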

A short description of assay [4]: Primary fluorescence-based thiol-reactive (MSTI) qHTS assay for identification of artifact compounds. (AID 1845221).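 Note: series mostly up to about 54 µM; thiol-reactive compounds lower the probe fluorescence signal; nearly all actives have a fitted effect of over 65% in size.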 The method in brief:
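First, 4 uM MSTI in 2% DMSO/PBS pH 7.4 was dispensed; next, compounds were added; then plates sat 1 h at room temperature without light. Finally, emission at 598 nm was recorded.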

Assay [5] concerns Nanoluciferase (engineered Oplophorus gracilirostris luciferase). The assay is described as follows: Primary Nanoluciferase (NLuc) qHTS assay for identification of artifact compounds. (AID 1845222). Note: series mostly up to about 54 µM. The method, boiled down: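 Compounds are pinned into diluted (1:55) conditioned medium of NLuc-expressing S16 cells and held 15 min at room temperature protected from light. Nano-Glo substrate follows, and luminescence is read 5 min later.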

The nature of assay [6]: Primary redox qHTS assay for identification of artifact compounds. (AID 1845223). The method in brief:
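Amplex Red (25 uM) and HRP (250 mU/mL) in HBSS, with compounds for 15 min, then 250 uM DTT for 30 min, room temperature, dark. Fluorescence 525/598 nm read; normalized to DMSO and 10 uM DA3003; Hill fit.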

Results filed as inconclusive are left out. Calls of active or inactive are those of the source. Calls come from the whole dose curve; as a rule, active = well fitted curve in the direction sought with a large enough effect; inconclusive = small, poorly fitted or top-dose-only effect, or another doubt; inactive = no such curve, though single readings can be large; an effect the other way counts as inactive or inconclusive.

Take `O=C1CC[C@H](C(=O)N2CCCCC2)N1`: the Potency result in assay [1], in assay [2], in assay [3], in assay [4] and in assay [5] was “inactive” in each case. Moreover, the result in assay [6] was inactive.

In the case of `CN1CCC(N(Cc2cccs2)c2ccccc2)CC1`, the Potency entry in assay [1], in assay [3], in assay [4] and in assay [5] was “inactive” each time. In addition, the compound was classed as inactive in assay [6].

`Cc1cccc(N(C)C(=S)Oc2ccc3c(c2)CCC3)c1`: the Potency entry in assay [1], in assay [2], in assay [3], in assay [4] and in assay [5] was “inactive” throughout. In assay [6], the compound was called inactive.

With `CCCCNc1ccc(C(=O)OCCN(CC)CC)cc1`, the Potency result in assay [1], in assay [2], in assay [3], in assay [4] and in assay [5] was “inactive” in each case. In addition, the call in assay [6] was inactive.

As to `CCN(CC)CCOc1ccc(/C(=C(\Cl)c2ccccc2)c2ccccc2)cc1`, the Potency result in assay [1], in assay [2], in assay [3], in assay [4] and in assay [5] was “inactive” in each case. Moreover, in assay [6], the compound was called inactive.

In the case of `Nc1ncnc2nc[nH]c12`, the Potency entry in assay [2] was “inactive”.

Consider `CC(=O)O[C@@H]1C(=O)O[C@@H]2[C@H]1OC(=O)[C@@H]2OC(C)=O`, for which the Potency result in assay [1], in assay [3], in assay [4] and in assay [5] was “inactive” in each case. For the same compound, in assay [6], the compound was called inactive.

As for `CN1[C@@H]2CC[C@H]1CC(NC(=O)n1c(=O)[nH]c3ccccc31)C2` (some centres not stated), the Potency entry in assay [1], in assay [2], in assay [3], in assay [4] and in assay [5] was “inactive” in each case. The call in assay [6] was inactive.

`CC(C(O)c1ccccc1)N(C)CCOC(c1ccccc1)c1ccccc1` (configuration not stated): the Potency result in assay [1], in assay [2], in assay [3], in assay [4] and in assay [5] was “inactive” each time. In assay [6], the call was inactive.

Turning to `CCC(C(=O)NC(=O)NC(C)=O)c1ccccc1` (configuration not stated), the Potency result in assay [1], in assay [3], in assay [4] and in assay [5] was “inactive” in each case. Also, in assay [6], the compound was called inactive.

In the case of `CCCCCOc1ccc(C2SC(=O)NC2=O)cc1OCC` (configuration not stated), the Potency in assay [2] is 22.4 µM (active). Further, the Potency entry in assay [3], in assay [4] and in assay [5] was “inactive” each time. In assay [6], the result was inactive.

For `CC(C)(C)c1nnc(NS(=O)(=O)c2ccccc2)s1`, the Potency result in assay [1], in assay [2], in assay [3] and in assay [4] was “inactive” throughout. Besides, in assay [6], the compound was called inactive.
